An excerpt weighted towards active compounds, which were near 2.3% of everything screened.
M1 ag parental: M1 agonist counterscreen hit in parental CHO-K1 cells. Fluo-8 calcium fluorescence; scaled to maximal ATP response, vehicle zero. activation, % at 3 µM. 360,000 tested, 0.48% active; in the data active means activation above about 15%;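 further: untransfected CHO-K1 host cells lacking M1 receptor as counterscreen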
CHRM1 agonist: activates human CHRM1 receptor; P11229; activation, % at 3 µM; 360,000 tested, 0.33% active; CHO-K1 hM1, Fluo-8 calcium fluorescence, agonist mode; 0% DMSO, 100% acetylcholine EC100;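 active means activation above the run's mean compound activation plus 3 SD, cut at about 16% in these data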;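 further: peak over basal fluorescence ratio within a 140 s kinetic read after compound addition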
Target sequence (P11229 whole entry, looked up): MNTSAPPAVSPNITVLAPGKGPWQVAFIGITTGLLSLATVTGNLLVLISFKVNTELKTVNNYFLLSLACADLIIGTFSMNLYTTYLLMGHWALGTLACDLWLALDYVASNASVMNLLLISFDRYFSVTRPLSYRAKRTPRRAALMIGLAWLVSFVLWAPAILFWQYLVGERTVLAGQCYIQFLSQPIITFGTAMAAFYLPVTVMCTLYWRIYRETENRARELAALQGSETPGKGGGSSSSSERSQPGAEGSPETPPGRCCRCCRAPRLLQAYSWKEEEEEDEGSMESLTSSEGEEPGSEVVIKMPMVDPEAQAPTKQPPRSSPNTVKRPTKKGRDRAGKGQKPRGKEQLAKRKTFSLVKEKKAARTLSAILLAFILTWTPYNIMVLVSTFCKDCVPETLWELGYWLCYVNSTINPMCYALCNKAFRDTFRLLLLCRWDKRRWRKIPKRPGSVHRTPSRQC
M1 PAM: potentiates human M1 receptor response to acetylcholine | P11229 | CHO-K1 hM1, Fluo-8 calcium fluorescence, ACh EC20; 0% = ACh EC20, 100% = maximal ACh | activation, % at 3 µM | 360,000 tested, 0.088% active; in the data active means activation above about 19%, passing the limit was not always enough
CHO-K1 Ca antag: M1 antagonist counterscreen hit in parental CHO-K1 cells. ATP-induced calcium, Fluo-8 fluorescence. inhibition, % at 3 µM. 360,000 tested, 0.6% active. AID 602250;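 active means inhibition above a per-plate cutoff, the plate's mean sample inhibition plus 3 SD, cut at about 24% in these data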;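 further: 0% = DMSO plus EC80 ATP and 100% = DMSO alone without ATP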
M1 PAM parental: M1 PAM counterscreen hit in parental CHO-K1 cells. 360,000 tested, 0.02% active. activation, % at 3 µM. ATP EC20, Fluo-8 calcium fluorescence; 0% at ATP EC20, 100% at ATP max. AID 602247;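 active means activation above the run cutoff, the mean activation of all test compounds plus 3 SD, cut at about 40% in these data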;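 further: peak over basal fluorescence ratio in a 140 s read after ATP addition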
M1 antag: blocks human M1 muscarinic receptor | P11229 | CHO-K1 hM1, Fluo-8 calcium fluorescence, ACh EC80 antagonist | inhibition, % at 3 µM | 360,000 tested, 1.3% active;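 active means percent inhibition above its own plate's cutoff, namely the mean of that plate's compound wells plus 3 SD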;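 further: peak over basal fluorescence ratio during 140 s after agonist addition; 0% = ACh EC80 plus DMSO and 100% = DMSO alone without agonist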
Active calls of the source: *.

For CCCCC1(c2ccc(F)cc2)NC(=O)N(CC(=O)Nc2ccc(N3CCOCC3)cc2)C1=O (stereo not drawn) the results were M1 ag parental 8, CHRM1 agonist 16*, M1 PAM 9, CHO-K1 Ca antag -10, M1 PAM parental 26 and M1 antag -2.
Screening CCSc1nc(O)c(Cc2ccccc2)c(=O)[nH]1 returned M1 ag parental 0, CHRM1 agonist -2, M1 PAM -1, CHO-K1 Ca antag 31*, M1 PAM parental -7 and M1 antag -1.
`COC(=O)[C@H](Cc1ccccc1)NC(=O)NCCC1=CCCCC1` gave M1 ag parental 2, CHRM1 agonist -11, M1 PAM -29, CHO-K1 Ca antag -15, M1 PAM parental 11 and M1 antag 39*.
Screening O=S(=O)(Cc1ccccc1)NCCc1cccc(Cl)c1 returned M1 ag parental 0, CHRM1 agonist -5, M1 PAM -6, CHO-K1 Ca antag 12, M1 PAM parental 1 and M1 antag 9.
Cc1cc(C)c(NC(=O)C2CCCN2CCC(C)C)c(C)c1 (stereo not drawn) was read as M1 ag parental 1, CHRM1 agonist -3, M1 PAM 3, CHO-K1 Ca antag -6, M1 PAM parental 14 and M1 antag -2.
`c1ccc(-c2cn(-c3ccccc3)c3[n+]2CCCS3)cc1` gave M1 ag parental 0, CHRM1 agonist -8, M1 PAM -6, CHO-K1 Ca antag 1, M1 PAM parental -10 and M1 antag 7.
Screening C=CCN(C(=O)c1ccccn1)C(C(=O)NCc1ccccc1)c1ccccc1F (stereo not drawn) returned M1 ag parental 3, CHRM1 agonist 0, M1 PAM 9, CHO-K1 Ca antag -6, M1 PAM parental 16 and M1 antag -9.
For COC(C(=O)Nc1ccc(F)cc1)c1ccccc1 (stereo not drawn) the results were M1 ag parental 0, CHRM1 agonist 1, M1 PAM 7, CHO-K1 Ca antag 15, M1 PAM parental -2 and M1 antag -6.
`COc1ccc(CN(C)C(=O)C(Cc2ccccc2)NC(=O)c2ccccc2)cc1F` (stereo not drawn) gave M1 ag parental 7, CHRM1 agonist -2, M1 PAM -17, CHO-K1 Ca antag 21, M1 PAM parental -15 and M1 antag 42*.
O=C(Nc1ncccc1O)c1cccc(S(=O)(=O)N2CCCC2)c1 was read as M1 ag parental 0, CHRM1 agonist 1, M1 PAM 10, CHO-K1 Ca antag 26*, M1 PAM parental -12 and M1 antag -16.
Screening O=C1NCCN1CCNc1nc(NCc2ccccc2)nc2ccsc12 returned M1 ag parental 32*, CHRM1 agonist 47*, M1 PAM -33, CHO-K1 Ca antag 27*, M1 PAM parental -13 and M1 antag 70*.
Screening COc1ccc(N(C)S(=O)(=O)c2cccc(C(=O)OCC(=O)Nc3cc(C)ccc3OC)c2)cc1 returned M1 ag parental 8, CHRM1 agonist 1, M1 PAM -20, CHO-K1 Ca antag 6, M1 PAM parental 7 and M1 antag 36*.
Cc1cc(OCCn2ccnc2)cc(C(C)C)c1 was read as M1 ag parental 0, CHRM1 agonist -9, M1 PAM -22, CHO-K1 Ca antag 2, M1 PAM parental -11 and M1 antag 74*.
For Cc1nc(-c2ccccn2)sc1C(=O)O the results were M1 ag parental 0, CHRM1 agonist -5, M1 PAM 8, CHO-K1 Ca antag 2, M1 PAM parental 6 and M1 antag -2.
Screening COc1ccc(/C=C2\SC(=O)N(CC(=O)Nc3ccc(F)cc3)C2=O)cc1O returned M1 ag parental 2, CHRM1 agonist -4, M1 PAM -3, CHO-K1 Ca antag -8, M1 PAM parental -5 and M1 antag 3.
